# Data reported in the supplement of paper PMC8728848.
# Many of the other results were omitted from the sample, so the strongest signals are more common in it than they were.
# Experiments:
# Test in all cases: glycan array binding signal (z-score within array); higher = stronger binding
# Conditions in all cases: glycan notation: IUPAC condensed, linker removed
# Man(b1-4)GlcNAc = molecular target: Man(b1-4)GlcNAc
# Summary of the method: (§1)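 Glycan array binding is given as a within-array Z-score, which can be read as non-binding when negative. The arrays, 3228 of them, came from the Consortium for Functional Glycomics database and were retained only where the protein sequence was available. Z-scores were averaged across arrays of the same protein sequence at different concentrations or buffers and across linkers.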
# [1] = molecular target: Neu5Ac(a2-3)Gal(b1-4)[Fuc(a1-3)]GlcNAc(b1-3)GalNAc
# Summary of the method: as §1
# [2] = molecular target: Neu5Ac(a2-3)[GalNAc(b1-4)]Gal(b1-4)GlcNAc
# Summary of the method: as §1
# [3] = molecular target: Neu5Ac(a2-6)Gal(b1-4)GlcNAc
# Summary of the method: as §1
# [4] = molecular target: Neu5Ac(a2-8)Neu5Ac(a2-8)Neu5Ac
# Summary of the method: as §1
binder,measurement,setting,value
"pullulanase (Streptococcus pyogenes), Q8KLP1 (protein) MKKKVNQGSKRYQYLLKKWGIGFVIAATGTVMLGCIPSILTHQVAAKTIVGLARDEAQQGDGNAKSGDGFQSSSKEAKPVLDSSSANPASIAEHHLRMHFKTLPAGESLGSLGLWVWGDVDQPSKDWPNGAITMTKAKKDDYGYYLDVPLAAKHRQQVSYLINNKAGENLSKDQHIPLLTPKMNEVWIDENYHAHAYRPLKKGYLRINYHNQSGHYDNLAVWTFKDVKTPTTDWPNGLDLSHKGPYGAYVDVPLKEGANEIGFLILDKSKTGDAIKVQPKDYLFKELDNHTQVFVKDTDPKVYNNPYYIDQVSLKGAEQTTPNEIKAIFTTLDGLDEDAVKQNIKITDKAGKTVAIDELTLDKDKSVMTLKGDFKAQGAVYTVTFGEVSQVARQSWQLKDKLYAYDGELGATLAKDGSVDLALWSPSADSVKVVVYDKQDQTKVVGQADLTKSDKGVWRAHLTSDSVKGISDYTGYYYLYEITRGQEKVMVLDPYAKSLAAWNDATATDDIKTAKAAFIDPSKLGPTGLDFAKINNFKKREDAIIYEAHVRDFTSDKALEGKLTHPFGTFSAFVEQLDYLKDLGVTHVQLLPVLSYFYANELDKTRSTAYTSSDNNYNWGYDPQHYFALSGMYSANPNDPALRIAELKNLVNEIHKRGMGVIFDVVYNHTARTYLFEDLEPNYYHFMNADGTARESFGGGRLGTTHAMSRRILVDSITYLTREFKVDGFRFDMMGDHDAAAIEQAFKAAKAINPNTIMIGEGWRTYQGDEGKKEIAADQDWMKATNTVGVFSDDIRNTLKSGFPNEGTAAFITGGAKNLEGLFKTIKAQPSNFEADAPGDVVQYIAAHDNLTLHDVIAKSINKDPKVAEEEIHKRIRLGNTMILTAQGTAFIHSGQEYGRTKQLLNPDYKTKVSDDKVPNKATLIDAVAQYPYFIHDSYDSSDAVNHFDWAKATDSIAHPISNQTKAYTQGLIALRRSTDAFTKATKAEVDRDVTLITQAGQDGIQQEDLIMGYQTVASNGDRYAVFVNADNKTRKVVLPQAYRYLLGAQVLADAEQVGVTAIAKPKGVQFTKEGLTIDGLTALVLKVSSKTANPSQQKSQTDNHQTKTPDGSKDLDKSLMTRPKRAKTNQKLPKTGEAPSKGLLAAGVALLLLAISLLMKRQKD",glycan array binding signal (z-score),Man(b1-4)GlcNAc,0.398
same,glycan array binding signal (z-score),[1],2.87
same,glycan array binding signal (z-score),[2],-0.879
same,glycan array binding signal (z-score),[3],2.52
same,glycan array binding signal (z-score),[4],-0.738
